Results on 48 compounds are retold here after PubChem BioAssay AID504327 (National Center for Advancing Translational Sciences (NCATS), 2011).

About 820 (0.21%) of roughly 390,000 compounds were called active. Another 3% or so got no clear call; they are omitted. This is one part of a sample in which actives are shown more often than they occur. The call rests on the fitted dose curve; in most records, active means well fitted inhibition curve with a large enough effect; inconclusive means small, poorly fitted or top-dose-only effect, or another doubt; inactive means no such curve, though single readings can be large or run the other way.
On the % scale 0 is the no-effect control and ±100 the full control effect; potency means the concentration at half of the fitted maximal effect.

Sequence of Histone acetyltransferase KAT2A (Homo sapiens) (Q92830 whole entry, looked up): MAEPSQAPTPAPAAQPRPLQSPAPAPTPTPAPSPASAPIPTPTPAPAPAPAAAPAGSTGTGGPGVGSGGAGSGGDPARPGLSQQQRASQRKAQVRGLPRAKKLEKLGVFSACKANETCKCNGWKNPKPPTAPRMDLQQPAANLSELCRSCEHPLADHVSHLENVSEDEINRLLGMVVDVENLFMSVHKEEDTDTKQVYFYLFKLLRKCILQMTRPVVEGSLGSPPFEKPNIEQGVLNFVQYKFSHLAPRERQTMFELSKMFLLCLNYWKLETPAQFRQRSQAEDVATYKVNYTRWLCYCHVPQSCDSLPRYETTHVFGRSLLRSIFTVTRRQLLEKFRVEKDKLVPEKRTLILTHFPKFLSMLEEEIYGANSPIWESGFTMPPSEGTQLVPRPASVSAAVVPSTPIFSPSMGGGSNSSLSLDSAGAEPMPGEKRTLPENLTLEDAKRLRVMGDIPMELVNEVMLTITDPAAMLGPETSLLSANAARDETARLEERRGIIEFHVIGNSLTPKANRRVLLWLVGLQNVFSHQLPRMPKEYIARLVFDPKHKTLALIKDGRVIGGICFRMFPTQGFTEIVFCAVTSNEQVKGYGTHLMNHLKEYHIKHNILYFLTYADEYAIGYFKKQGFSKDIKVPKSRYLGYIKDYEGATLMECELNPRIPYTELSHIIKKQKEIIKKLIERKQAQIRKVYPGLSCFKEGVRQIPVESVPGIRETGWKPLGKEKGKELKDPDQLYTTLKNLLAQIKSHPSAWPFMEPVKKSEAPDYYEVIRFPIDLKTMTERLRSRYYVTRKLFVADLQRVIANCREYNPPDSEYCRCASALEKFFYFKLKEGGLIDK

This test concerns the target Histone acetyltransferase KAT2A (Homo sapiens) (UniProt Q92830). The experiment in a line: qHTS Assay for Inhibitors of GCN5L2. The settings on record: GCN5L2 HAT assay, ThioGlo1 CoA-SH fluorescence; series mostly up to 58.9 µM; activity change, negative = inhibition: at the top concentration. An outline of the steps: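 qHTS, 1536-well. 20nM enzyme, pH 7.5 HEPES/EDTA/Tween-20 buffer; 15 min compound preinc., RT. Start: 75uM H3(1-25), 70uM AcCoA, 50uM ThioGlo1. Read Ex340/Em540 at t=0 (autofluorescence flag) and t=20 min.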
As for `Cc1ccc(C2C(C#N)C(C#N)N3CCCN23)cc1` (stereo not drawn), the Potency was 22.4 µM (active).
In the case of `COc1ccc(S(=O)(=O)N2CCN(c3ccc(F)cc3)CC2)cc1-c1noc(C)n1`, the “activity change, negative = inhibition” value is -5.52% (inactive).
The same measure, in the same setting: in the case of `O=C(O)C(O)[C@@](O)(Cc1ccc(O)cc1)C(=O)O` (stereo partly drawn) it was 1.54% (inactive).
Same read-out and setting: as for `COc1cc2c(cc1OC)[C@@H](Cc1cc(OC)c(OC)c(OC)c1)[N+](C)(CCCOC(=O)CC/C=C/CCC(=O)OCCC[N+]1(C)CCc3cc(OC)c(OC)cc3[C@H]1Cc1cc(OC)c(OC)c(OC)c1)CC2` (stereo partly drawn), the figure is -0.503% (inactive); as for `CC1(C)O[C@@H]2C[C@@H]3[C@H]4C[C@@H](F)C5=CC(=O)C=C[C@]5(C)[C@@]4(F)[C@@H](O)C[C@]3(C)[C@]2(C(=O)CO)O1`, -11.6% (inactive).
As to `O=C(c1cccnc1)N(c1cc2sc(=O)oc2c2ccccc12)S(=O)(=O)c1ccccc1`, the Potency was 31.6 µM (active).
As for `NCCC(=O)c1ccccc1N`, the “activity change, negative = inhibition” value is -13.8% (inactive).
As for `Cc1ccc(S(=O)(=O)N2CCN(C(=O)c3ccccc3-c3nc4ccccc4s3)CC2)c(C)c1`, the “activity change, negative = inhibition” value is 1.58% (inactive).
Same read-out and setting: as for `CC1CC2C3CCC4=CC(=O)C=C[C@]4(C)[C@@]3(F)[C@@H](O)C[C@]2(C)[C@@]1(O)C(=O)CO` (stereo partly drawn), the figure is -2.41% (inactive).
On the same count and under the same terms, in the case of `O=P(O)(O)OC[C@H](O)CO` it was -2.51% (inactive).
On the same count and under the same terms, in the case of `C[C@@H](O)[C@@H]1NC(=O)[C@H](CCCCN)NC(=O)[C@H](Cc2c[nH]c3ccccc23)NC(=O)[C@H](Cc2ccccc2)NC(=O)[C@H](Cc2ccccc2)NC(=O)[C@H](CC(N)=O)NC(=O)[C@H](CCCCN)NC(=O)[C@@H](NC(=O)[C@@H]2CCCN2)CSSC[C@@H](C(=O)N[C@@H](CCCCN)C(=O)O)NC(=O)[C@H](CO)NC(=O)[C@H](CO)NC(=O)[C@H](Cc2ccccc2)NC1=O` it was -18.2% (inactive); in that of `CN(Cc1ccco1)c1ncncc1-c1ccoc1`, -17% (inactive); in that of `N#Cc1ccc(CN2CCCC3(CCN(C(=O)c4ccco4)CC3)C2)cc1`, 5.96% (inactive).
`CC(C)(C)C(=O)Nc1ccc(-c2cn3cccnc3n2)cc1`: the “activity change, negative = inhibition” value is -29.9% (inactive).
As for `O=c1c(CCc2ccccc2)nc2cnc(N3CCNCC3)nc2n1Cc1cccs1`, the “activity change, negative = inhibition” value is -17.2% (inactive).
On the same count and under the same terms, in the case of `O=c1ccn([C@@H]2O[C@H](COP(=O)(O)OP(=O)(O)OP(=O)(O)O)[C@@H](O)[C@H]2O)c(=O)[nH]1` it was 2.08% (inactive).
As to `O=c1cc(-c2ccc(O)cc2)oc2c([C@@H]3O[C@H](CO)[C@@H](O)[C@H](O)[C@H]3O)c(O)cc(O)c12`, the “activity change, negative = inhibition” value was -14.1% (inactive).
On the same count and under the same terms, in the case of `COc1ccc(-c2nc3cnc(OC)nc3n(Cc3ccc(F)cc3)c2=O)cc1` it was -23.8% (inactive).
Regarding `COc1ccccc1-c1cc(NCc2cccs2)ncn1`, the “activity change, negative = inhibition” value was -5.87% (inactive).
Take `NC(=O)C(=O)N/N=C/c1ccc([N+](=O)[O-])o1`: the “activity change, negative = inhibition” value is 16.5% (inactive).
Take `O=c1cnc2cnc(Nc3ccccc3)nc2n1Cc1ccc(F)cc1`: the “activity change, negative = inhibition” value was -12.2% (inactive).
Same read-out and setting: in the case of `O=S(O)S(=O)(=O)O` it was 0.862% (inactive).
In the case of `CCCc1cc(=S)n2c([nH]c3ccccc32)c1C#N`, the Potency was 22.4 µM (active).
Regarding `CCN(Cc1ccncc1)C(=O)[C@@H](CO)c1ccccc1`, the “activity change, negative = inhibition” value was 7.28% [at 21.4 µM] (inactive).
As to `O=C(Nc1c(C(=O)N2CCCCC2)cnn1-c1ccccc1)c1ccco1`, the Potency is 17.8 µM (active).
Regarding `OCCN1CCN(CC/C=C2\c3ccccc3Sc3ccc(C(F)(F)F)cc32)CC1`, the Potency result was “inactive”.
`N#Cc1cccc(-c2nc3cnc(N4CCNCC4)nc3n(C3CC3)c2=O)c1`: the Potency is 28.2 µM (active).
The same measure, in the same setting: in the case of `CC1C(=O)Nc2ccc(S(=O)(=O)N3CCN(c4ccccc4F)CC3)cc2NC1=O` (stereo not drawn) it was 39.8 µM (active).
With `COc1cccc(Cn2c(=O)c(-c3cc(F)cc(F)c3)nc3cnc(OC)nc32)c1`, the Potency result is “inactive”.
On to `Cc1cccn2c(=O)c(C=O)c(Nc3ccc(S(N)(=O)=O)cc3)nc12`, for which the “activity change, negative = inhibition” value was -4.25% (inactive).
On to `O=C1C(c2[nH]c3ccccc3c2O)=Nc2ccccc21`, for which the “activity change, negative = inhibition” value was -21.1% (inactive).
As for `O=Cc1c(N2CCN(c3cccc(Cl)c3)CC2)nc2ccccn2c1=O`, the “activity change, negative = inhibition” value is 0.398% (inactive).
`CC(C)(O)c1ccccc1CC[C@H](SCC1(CC(=O)O)CC1)c1cccc(/C=C/c2ccc3ccc(Cl)cc3n2)c1`: the Potency was 20 µM (active).
In the case of `Cc1ccnc(-n2sc3ccccc3c2=O)n1`, the Potency was 3.16 µM (active).
Regarding `Cc1csc(-c2nc3ccccc3n2C)n1`, the “activity change, negative = inhibition” value was -8.33% (inactive).
As to `CCOC(=O)C(Cc1ccc(N)cc1)N1C(=O)c2ccccc2C1=O` (stereo not drawn), the “activity change, negative = inhibition” value was -5.43% (inactive).
For `COc1ccc(CNC(=O)C(Cc2ccccc2)n2cccc2)cc1` (stereo not drawn), the “activity change, negative = inhibition” value was -4.02% (inactive).
Same read-out and setting: as for `COC(=O)CC1C(C)(C)C(OC(C)=O)C2CC3=C4CC(=O)OC(c5ccoc5)[C@]4(C)CCC3[C@@]1(C)C2=O` (stereo partly drawn), the figure is 3.09% (inactive).
On the same count and under the same terms, as for `Cc1cc(N(C)C)nc(Cl)n1`, the figure is -23.2% (inactive).
Take `CCCCCCn1nnc2sc(-c3ccccc3)cc2c1=O`: the “activity change, negative = inhibition” value is 6.09% (inactive).
Still for that read-out and setting: in the case of `CC(C)c1cnc(NC(=O)Cc2ccccc2)s1` it was -7.71% (inactive).
As to `COCCn1c(=O)c(CCc2ccccc2)nc2cncnc21`, the “activity change, negative = inhibition” value was -6.53% (inactive).
The same measure, in the same setting: in the case of `COc1ccc(C(=O)N2CCC3(CC2)CCN(c2ccccn2)CC3)cc1` it was 7.2% (inactive); in that of `O=C(c1cnccn1)N1CCC[C@@]2(CCN(Cc3ccncc3)C2)C1`, 7.32% (inactive); in that of `NNc1nnc(NN)c2ccccc12`, -1.8% (inactive).
`CC(C)=CC1C(C(=O)O)C1(C)C` (stereo not drawn): the “activity change, negative = inhibition” value was -4.75% (inactive).
Regarding `COc1ccc(N2CCN(S(=O)(=O)c3ccc(-c4coc(C)n4)cc3)CC2)cc1`, the “activity change, negative = inhibition” value is -1.94% (inactive).
Same read-out and setting: as for `CC(C)Cn1c(=O)c2ccccc2n2c(-c3cccc(Cl)c3)nnc12`, the figure is -8.17% (inactive).
